The values that follow come from PubChem BioAssay (NCI).

Molecules are shown by their SMILES. About 83,000 compounds went through this panel and 20% of them were active in at least one assay; those are over-represented in the sample as a whole.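 Testing used 96-well plates and a 48-hour single-concentration exposure. Example: -40 means 40% of the starting cells died.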 Values without a mark were called inactive. The source made the active and inactive calls.

In this experiment the test system is HS 578T breast. In words: NCI-60 one-dose screen, 48 h (100 = growth as untreated, 0 = no growth, -100 = all killed). To be noted: 10 µM unless noted. The protocol:
Growth inhibition of the HS 578T human tumor cell line is measured as a screen for anti-cancer activity. Cells are grown in 96 well plates and exposed to the test compound for 48 hours. Compounds are tested at a single concentration, which is 10^-5 M for most compounds. The reported endpoint is percent growth (GI% or GIPRCNT), where numbers from 0 - 100% represent growth inhibition, and numbers from -100% - 0 represent cell death. For example, a value of 40 represents 60% growth inhibition. A value of 0 means no net growth occurred over the course of the experiment. A value of -40 indicates 40% of cells at the beginning of the experiment died by the end of the experiment. A value of -100 means all cells are dead at the end of the experiment.
NCI-60 Human Tumor Cell Lines Screen was performed using the standard one-dose NCI protocol, which is described in more detail at https://dtp.cancer.gov/discovery_development/nci-60/default.htm.
Compounds with GIPRCNT values below 10 were considered active. Activity score was based on GIPRCNT using the following formula: […]
Score is 0 for GIPRCNT values of 100 or above, 50 for GIPRCNT values of 0, and 100 for GIPRCNT values of -100.
As for `O=C1/C(=C/c2cn(-c3ccccc3)nc2-c2ccccc2)SC(=S)N1C1CCCCC1`, the growth is 103%.

As to `COC(=O)c1c(C)nc(C)c2c1C(=O)C(Br)=C(NCc1ccccc1)C2=O`, the growth is 76%.

For `COc1cc(OC)c(/C=C/C(=O)c2c(OC)cccc2OC)c(OC)c1`, the growth was 88.7%.

Consider `Nc1ncnc2c1N=C(c1ccc(Br)cc1)CC(c1cccc(Nc3ccnc4cc(C(F)(F)F)ccc34)c1)N2` (stereo not given), for which the growth is 65%.

`COc1ccccc1CNc1c2ccccc2nc2ccccc12`: the growth was 62%.

On to `Cn1cc(-c2csc(-c3c[nH]c4ccccc34)n2)c2cnccc21`, for which the growth is 88.3%.

As to `COc1ccc(-c2nc3c(ncc4ccc(=O)[nH]c43)s2)cc1`, the growth is 88%.

With `O=C(O)c1ccc(-n2cc(/C=N/Nc3ccccc3)c(-c3ccc(F)cc3F)n2)cc1`, the growth is 68.6%.

As to `COc1ccc(Nc2ncc(Br)c(NCCCNC(=O)C3CCCC3)n2)cc1`, the growth is 29.2%.

Regarding `CSc1nc(N)c(NS(=O)(=O)c2ccc(C(C)=O)cc2)c(=O)[nH]1`, the growth was 105%.

As for `COc1ccc2cc1Oc1ccc(cc1)C[C@H]1c3c(cc4c(c3Oc3cc5c(cc3OC)CCN(C)[C@@H]5C2)OCO4)CCN1C`, the growth was -6.41% (active).

`CCN1C(=O)N(CC)C2C1NN=c1s/c(=C\c3ccccc3F)c(=O)n12` (stereo not given): the growth is 13.2%.

Consider `Cc1cc(C)c2c(c1)N(C)c1ncnc(-n3cnc4cc(C)ccc43)c1CC2C` (stereo not given), for which the growth is 25.1%.

For `COc1cc2c(c(OC)c1OC)CCC(c1cccc(C(=O)Nc3ccc(C#N)cc3)c1)O2` (stereo not given), the growth is 72.3%.

For the compound `Cc1cccc(/C=C2\CN(C(=O)OC(C)(C)C)C/C(=C\c3cccc(C)c3)C2=O)c1`, the growth is 96.7%.

On to `C=C1CC[C@@H]2[C@](C)(COC(C)=O)[C@H](OC(C)=O)CC[C@@]2(C)[C@@H]1CC(Nc1ccc(S(=O)(=O)Nc2ncccn2)cc1)C1=CCOC1=O` (stereo not given in full), for which the growth was 51.2%.

As for `CCOC(=O)C(=O)C(C(=O)OCC)c1ccccc1` (stereo not given), the growth is 94.2%.

Turning to `COc1ccc(Nc2nnc(-c3ccc(OC)c(OC)c3)o2)cc1`, the growth is 94.2%.

As to `N#CC1=C(N)Oc2c(c(=O)[nH]c3ccc(Cl)cc23)C12C(=O)c1ccccc1C2=O`, the growth was 83.3%.

Turning to `O=C1C(Cl)=C(Nc2ccc(S(=O)(=O)N3CCOCC3)cc2)C(=O)c2ccccc21`, the growth was 79.2%.

Turning to `COc1ccc(-c2cc(-c3cc(OC)c(OC)c(OC)c3)c(C#N)c(=O)n2CCCCC(=O)NO)cc1`, the growth is 45%.

As to `CC(C)=CC(=O)OCC(=O)O[C@@H]1C[C@]2(C(C)C)O[C@@]1(C)[C@@H]1CC[C@@H](C)[C@H]1[C@@H]2OC(=O)/C=C/c1ccccc1`, the growth is -0.351% (active).

For the compound `CCCCCCCC[C@@H]1N[C@@H](C(=O)OC)Cc2c1[nH]c1ccccc21`, the growth is 91.7%.

For `Cc1c2cnccc2c(C)c2c1c1cc(C#N)ccc1n2C`, the growth was -18% (active).

Take `CCN1CCN(C(=O)[C@]23CCC(C)(C)C[C@@H]2C2=CC[C@@H]4[C@@]5(C)CCC(=O)C(C)(C)[C@@H]5CC[C@@]4(C)[C@]2(C)CC3)CC1`: the growth is 40.7%.

For the compound `Nc1nc2ccc(-c3nc4ccc5[nH]ncc5c4c4c3CCCC4)cc2s1`, the growth is 99.7%.

Take `COc1cc(OC)c(NC(=O)c2cc3ccccc3cc2O)cc1Cl`: the growth was 31.1%.

On to `CNc1nnc2n(-c3ccccc3)c(=O)c3cnn(-c4ccccc4)c3n12`, for which the growth was 97.4%.

Take `C#CCOc1cccc(Nc2ncnc3ccc(NC(=O)C=C)cc23)c1`: the growth is 42.4%.

Regarding `Nc1n[nH]c2ccc([C@H]3[C@@H]4C5CCC(C5)[C@@H]4c4c(ccc5[nH]ncc45)N3S(=O)(=O)C3CC3)cc12` (stereo not given in full), the growth was 22.7%.

`O=C(O)c1cn(C2CC2)c2cc(N3CCN(Cc4ccc5ccccc5c4O)CC3)c(F)cc2c1=O`: the growth is -1.88% (active).

For `Cc1cc(C(=O)O)c(C)n1-c1cccc(C(=O)O)c1`, the growth is 92.5%.

Turning to `CCCC/C(CC)=N\NS(=O)(=O)c1ccc([N+](=O)[O-])cc1`, the growth is 103%.

Turning to `Cn1c(I)c(C#CCO[Si](C)(C)C(C)(C)C)c(=O)[nH]c1=O`, the growth is 106%.

`COc1ccc(C/C(C)=C(\c2ccc(Cl)cc2)c2ccc(OCCN3CCCCC3)cc2)cc1`: the growth is 86.8%.

Consider `N#Cc1c(-c2ccc(Cl)cc2)nc(NN2C(=O)c3ccccc3C2=O)nc1N1CCOCC1`, for which the growth is 101%.

In the case of `Cc1cc(N2CCN(CCNc3ccnc4cc(Cl)ccc34)CC2)nc(N2CCOCC2)n1`, the growth is 85.8%.

As to `Cn1cc(-c2csc(-c3c[nH]c4ccc(Br)cc34)n2)c2ccnc(Cl)c21`, the growth is 68.7%.

Take `COc1ccc(-c2nc3cc(C(=O)NCc4ccccc4)ccc3n2C2CCCCC2)cc1`: the growth was 76.3%.

As for `Nc1nc(-c2ccc(Cl)cc2)nc2c1sc(=S)n2-c1ccccc1`, the growth is 19.9%.
